The test system of this test is LXRb:RXRa (NR concentration 270 nM, RXRa partner concentration 90 nM). Description: PBM binding z-score (relative to random genomic background probes); higher = stronger binding; sequences stand for … in GC…GCGATTGACAGCGTAGAATGAAGG
The procedure:
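Protein-binding microarray (Agilent 4x180K custom design, double-stranded 60-nt probes: 5' GC cap, 34-nt variable region, 24-nt constant primer region; full probe sequence given). Purified or IVT nuclear receptor:RXRα heterodimers (3:1 NR:RXRα, mostly 270:90 nM) or homodimers were incubated for 1 h in PBS with 2% milk and no ligand, then detected with Alexa488 antibodies. Fluorescence from o1-orientation probes (~5 replicates averaged) was converted to z-scores against 500 random hg19 background probes. Variable regions are seed direct-repeat (DR0–DR5) sites, all their single-nucleotide variants and half-site ablations.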
Regarding CCTAGTTGGTCAAGGTCACATACGCTATAGGTAC, the PBM binding z-score was 3.56.

ATCGAAAGGTCGACGAGGTGAGTAAACACCGTTT showed a PBM binding z-score of 2.87.

ATCGAAAGGTCGACCAGGTGAGTATACACCGTTT: the PBM binding z-score came out at 3.1.

CGTCCAAGGTCATAGAGGTCAGTGAATGCCGAGT showed a PBM binding z-score of 5.69.

The sequence TAGCCTAGTTCATGCGGGCCAGTATAGTGTCGGC came in with a PBM binding z-score of -0.398.

CCTAGCAGGCCAATCTAGGTCACTCAAGGCTTGA yielded a PBM binding z-score of 1.24.

The sequence TAGCCTAGGTCACATCGGGCCAGTATACGCTATA gave a PBM binding z-score of 2.29.

Sequence TCTAGTTGGTCTAAGGTCACACACTCGAAATGCG registered a PBM binding z-score of 4.1.

In the case of AGTCAAAGTTCAGGACGACGTAACGTAAAGCACG, the PBM binding z-score came to 1.67.

In turn, AGAATGAGGTCACCAAAGATCAGGGAAACGCTTG registered a PBM binding z-score of 5.13.

Sequence GATACAGGGTCAAGGTCAGAGTACGCGTATTGAT yielded a PBM binding z-score of 4.85.

TATCAAAGTTCAAAGGTAACGTAAGTATCCACAC yielded a PBM binding z-score of 4.98.

Take GCTTACGGGTCCAAGGTTATAGCATGAATAGAAT: the PBM binding z-score was determined as 0.855.

As to AGAATGAGGTCATTAAGATCAGGGAATTGCGGTC, the PBM binding z-score turned out to be 4.71.

As to CGTCAAAGTCCAAGGTAACGTAACAGAAAGCAGC, the PBM binding z-score is -0.011.

CATACAGGGTCGGCTAGGCCAGAGTAGGGACGGC: the PBM binding z-score was -0.242.

For the sequence CGTCCGAGGTCATAGGAGGTCAGTGAAGACAGAT, the PBM binding z-score stood at 6.8.

Sequence TAGCCGAGGTCATTCAGGGGCCAGTATAGAAAGC yielded a PBM binding z-score of 5.52.

CGTCCAAGGACAATGCTAGGTCAGTGAAAGCATT gave a PBM binding z-score of -0.0607.

Consider CCTTACGGGTCACGAGGTTGTAGCACGACGAGCG, for which the PBM binding z-score amounted to 3.44.

With CCAACTAGGTCAAAGGACAGTGAAAGGCGACGTA, the PBM binding z-score was determined as 1.91.

Sequence AGTCAAAGTTTATCTAGGTAACGTAAGATATGCT had a PBM binding z-score of 0.175.

ATCGAAAGGTCGTGAGGTAAGTATACAGAAAGGC gave a PBM binding z-score of 3.5.

TCTCGGAGGACACTAAAGGTCAGAGCTCGACATC had a PBM binding z-score of 3.73.

For the sequence CAGCATAGGTCAGGGCCAGTATAGGAGGAACGTT, the PBM binding z-score is 1.98.

With TCTTGTAGATCAACAGGAGGTTAATAAAGATCGA, the PBM binding z-score is 1.49.

In turn, GGAACGAGGTCATTCGAGTTGATAGCATGGCGAT yielded a PBM binding z-score of 4.8.

CGTCCAAGGTCATATGAGGTCAGTGAAGACAGAT: the PBM binding z-score came out at 6.58.

Consider TCGCCTAGGTCATGGGCCAGTATACCACGCGAAC, for which the PBM binding z-score stood at 2.29.

AGTCAAACTTCAGGACGAGGTAACGTAAAGCACG yielded a PBM binding z-score of -0.266.

For CGAACTAGGTCAAAGGACATTGAAAGGCGACGTA, the PBM binding z-score was 2.06.

Sequence AATACAGGGTCACGAGGCCAGAGTAGGTACGAAT showed a PBM binding z-score of 4.97.

Sequence CGAACGAGGTCACCAGGACAGTGAAGAGGTTGGA yielded a PBM binding z-score of 4.94.

Consider AGTCAAAGTTCATCTAGGTCACGTAAGATATGCT, for which the PBM binding z-score worked out at 4.9.

Regarding CCTTACGGGTCACTGACAGGTTATAGCGTTTGGA, the PBM binding z-score is 3.4.

In turn, ATCGAAAGGTCGAAGGTGAGCATACCCACCCGAA registered a PBM binding z-score of 2.79.

As for CCTACTGGGCCGTTCAGAGGTCATTGATCATATG, the PBM binding z-score stood at 3.55.

Take TTACCAAGGTGAAAGGTCGTTGCTGCACGCCTTG: the PBM binding z-score amounted to 2.89.

As to CCTAGTGGGCCAAGGTCATTGATCAGTCAAAGCA, the PBM binding z-score is 2.79.

CGAACTAGGTCTAAGGACAGTGAAAGGCGACGTA yielded a PBM binding z-score of -0.844.

These data come from the supplement of paper PMC6555819.
